# According to ChEMBL document CHEMBL3988442, “University of Dundee, Small-Polar-MMV Screening Library” (2021):
# The whole screen tested about 66,000 compounds, of which about 960 (1.5%) showed an effect of 50% or more. The list comes from a sample in which strong results are over-represented; it also holds similar structures and randomly drawn compounds.
# Tested on: Trypanosoma brucei
# Test: Trypanosoma brucei 72 hour study
# Assay type: functional, organism-based
# Set-up: scale not given: in the data most compounds retested in dose-response had high values
structure (smiles),measurement,setting,value
Cc1cc(C(=O)NCCN2CCCCC2C)nn1C(C)(C)C (stereo unspecified),Percent Effect,"30 µM, 30.03 µM",-37.93%
Cl.O=C(Nc1cccc(CNCc2ccsc2)c1)C1CC1,Percent Effect,10 µM,-60.42%
COCc1cc(NCCCSc2nnc(C)s2)ncn1,Percent Effect,"30 µM, 30.03 µM",0.4948%
CNC(=O)CC1CC2(CCN(CC3CC3)CC2)Oc2ccccc21.O=C(O)C(F)(F)F (stereo unspecified),Percent Effect,"30.3 µM, […]",-8.019%
O=C(CCc1nc(-c2ccccc2)no1)N[C@H]1COC[C@@H]1N1CCCC1,Percent Effect,"30.3 µM, […]",62.68%
CO[C@H]1CNC[C@@H]1NC(=O)CCc1nc(-c2ccccc2)no1,Percent Effect,"30.3 µM, […]",14.68%
CCO[C@H]1COC[C@@H]1NC(=O)CCc1nc(-c2ccccc2)no1,Percent Effect,"30.3 µM, […]",-3.299%
COCCN1C(=O)[C@H]2CC[C@@H]1CN(S(=O)(=O)c1ccc(OC)cc1)C2,Percent Effect,"30.3 µM, […]",-80.52%
COc1cc2nc(NCCN3CCNC3=O)cc(C)c2cc1OC,Percent Effect,"30 µM, 30.03 µM",57.38%
COc1cc2nc(NCCNS(C)(=O)=O)cc(C)c2cc1OC,Percent Effect,"30 µM, 30.03 µM",21.73%
COc1cc(OC)c2nc(NCCN3CCNC3=O)cc(C)c2c1,Percent Effect,"30 µM, 30.03 µM",22.56%
Cc1cc(NCCS(C)(=O)=O)nc2cc3c(cc12)CCC3,Percent Effect,"30 µM, 30.03 µM",3.514%
Cc1cc(NCCNS(C)(=O)=O)nc2cc3c(cc12)CCC3,Percent Effect,"30 µM, 30.03 µM",12.23%
Cc1cc(NCCN2CCNC2=O)nc2cc3c(cc12)CCC3,Percent Effect,"30 µM, 30.03 µM",101.3%
Cc1cc(C(=O)N2CCn3cc(CN4CCOCC4)nc3C2)no1.O=C(O)C(F)(F)F,Percent Effect,"30.3 µM, […]",-304.6%
CN1CC(=O)N(c2ccsc2)CC12CCN(C(=O)CC1CCCC1)C2.O=C(O)C(F)(F)F (stereo unspecified),Percent Effect,"30 µM, 30.03 µM",8.203%
O=C(C[C@@H]1COC[C@H]2CN(C3CCCC3)C[C@@H]12)NCc1cccnc1.O=C(O)C(F)(F)F.O=C(O)C(F)(F)F,Percent Effect,"30.3 µM, […]",5.505%
Cc1noc(CN2CCC(Cc3ccc(F)cc3)CC2)n1,Percent Effect,"30.3 µM, […]",-2.984%
CN(C)C(=O)N1C[C@@H]2CC[C@H](C1)N(Cc1nnc(C3CC3)o1)C2,Percent Effect,"30 µM, 30.03 µM",-29.28%
CNc1cc(-c2ccc(COCCN)cc2)c2cc[nH]c2n1,Percent Effect,"30 µM, 30.03 µM",-16.28%
Cc1cnccc1-c1cc(NCCO)nc2[nH]ccc12,Percent Effect,"30 µM, 30.03 µM",-32%
CCCNCc1ccc(-c2cc(N)nc3[nH]ccc23)cc1,Percent Effect,"30.3 µM, […]",58.31%
CCNCCOc1ccc(-c2cc(N)nc3[nH]ccc23)cc1,Percent Effect,"30.3 µM, […]",21.45%
CCCNCc1ccc(-c2ccnc3[nH]ccc23)cc1,Percent Effect,"30.3 µM, […]",63.66%
Nc1cc(-c2cc(O)cc(C(=O)O)c2)c2cc[nH]c2n1,Percent Effect,"30 µM, 30.03 µM",-9.984%
CC(C)N1CCC(c2nc3ccc(-c4ccnn4C)cn3n2)CC1.O=C(O)C(F)(F)F,Percent Effect,"30.3 µM, […]",-11.51%
O=C(CC1CCCC1)N1CCC2(CCN2Cc2ccc(F)cc2)C1.O=C(O)C(F)(F)F (stereo unspecified),Percent Effect,"30.3 µM, […]",-0.9298%
CCc1nnc(CN(C)CC2CCCCC2)o1,Percent Effect,"30 µM, 30.03 µM",-20.72%
Cc1ncnc2c1CCN(C(=O)c1cnccn1)CC2,Percent Effect,"30.3 µM, […]",17.88%
Cc1ccc(C(=O)N2CCc3ncnc(C)c3CC2)cn1,Percent Effect,"30 µM, 30.03 µM",1.33%
Cc1cnc(C(=O)N2CCc3ncnc(C)c3CC2)cn1,Percent Effect,"30 µM, 30.03 µM",54.93%
CCNC(=O)N(C)C1CCN(Cc2ncc(C)c(OC)c2C)CC1,Percent Effect,10 µM,-34.27%
Cc1cc(C(=O)N2CCC3(CC2)CC(c2cccnc2)C(=O)N3)no1.O=C(O)C(F)(F)F (stereo unspecified),Percent Effect,"30 µM, 30.03 µM",-44.38%
Cc1ncc(CNC2CC(=O)N(CCc3ccc(F)cc3)C2)n1C (stereo unspecified),Percent Effect,"30 µM, 30.03 µM",23.38%
Cc1nc[nH]c1CNC1CC(=O)N(CCc2cccc(Cl)c2)C1 (stereo unspecified),Percent Effect,"30 µM, 30.03 µM",-48.22%
O=C1CC(NCc2ccccn2)CN1CCc1ccc(F)cc1 (stereo unspecified),Percent Effect,"30 µM, 30.03 µM",2.338%
COc1ccc(CCN2CC(NCc3ncc[nH]3)CC2=O)cc1 (stereo unspecified),Percent Effect,"30 µM, 30.03 µM",64.92%
O=C1CC(NCc2ncc[nH]2)CN1CCc1cccc(Cl)c1 (stereo unspecified),Percent Effect,"30 µM, 30.03 µM",84.65%
O=C1CC(NCc2ccncc2)CN1CCc1cccc(Cl)c1 (stereo unspecified),Percent Effect,"30 µM, 30.03 µM",-25.97%
CCN1CCN(C(C)CNC(=O)Nc2nc3ccccc3s2)CC1 (stereo unspecified),Percent Effect,"30.3 µM, […]",21.11%
Fc1ccc(CN2CCc3ncnc(C4CC4)c3CC2)cc1.O=C(O)C(F)(F)F,Percent Effect,"30 µM, 30.03 µM",-12.14%
Cc1ccc(O)c(-c2cc(NCCO)nc3[nH]ccc23)c1,Percent Effect,"30 µM, 30.03 µM",-9.914%
CC(=O)N1[C@H](CN(C)C)C[C@@H]2CN(C(=O)c3occc3C)CC[C@@H]21.O=C(O)C(F)(F)F,Percent Effect,"30.3 µM, […]",-4.239%
O=C(O)C(F)(F)F.O=S(=O)(C1CC1)N1CCO[C@H]2[C@@H](Oc3ncccc3F)CC[C@@H]21,Percent Effect,"30.3 µM, […]",-15.89%
CC(C)c1cn(CC(=O)NC2CC(=O)N(CCc3ccccc3)C2)nn1 (stereo unspecified),Percent Effect,"30.3 µM, […]",-9.844%
CCN(Cc1noc(CC(C)C)n1)Cc1ccccc1C,Percent Effect,"30.3 µM, […]",13.68%
